Several values for one entry are separate records, joined by “and”; a condition that tells them apart may be missing. Equal entries are not always repeated. Inconclusive results are not listed. Activity calls are given as the source filed them. How the source made its calls, unless noted: active means hit-call score of the fitted dose curve at least 0.9, where 1 is the maximum; inconclusive means response in the unintended direction; inactive means score below 0.9.
target: human Retinoid X Receptor beta (RXRb), RXRB (gene 6257) (UniProt P28702); assay: ATG_RXRb_TRANS: Attagene TRANS-FACTORIAL HepG2 Assay for human Retinoid X Receptor beta (RXRb) (AID 2283013); conditions: not given
Sequence (P28702 whole entry, looked up): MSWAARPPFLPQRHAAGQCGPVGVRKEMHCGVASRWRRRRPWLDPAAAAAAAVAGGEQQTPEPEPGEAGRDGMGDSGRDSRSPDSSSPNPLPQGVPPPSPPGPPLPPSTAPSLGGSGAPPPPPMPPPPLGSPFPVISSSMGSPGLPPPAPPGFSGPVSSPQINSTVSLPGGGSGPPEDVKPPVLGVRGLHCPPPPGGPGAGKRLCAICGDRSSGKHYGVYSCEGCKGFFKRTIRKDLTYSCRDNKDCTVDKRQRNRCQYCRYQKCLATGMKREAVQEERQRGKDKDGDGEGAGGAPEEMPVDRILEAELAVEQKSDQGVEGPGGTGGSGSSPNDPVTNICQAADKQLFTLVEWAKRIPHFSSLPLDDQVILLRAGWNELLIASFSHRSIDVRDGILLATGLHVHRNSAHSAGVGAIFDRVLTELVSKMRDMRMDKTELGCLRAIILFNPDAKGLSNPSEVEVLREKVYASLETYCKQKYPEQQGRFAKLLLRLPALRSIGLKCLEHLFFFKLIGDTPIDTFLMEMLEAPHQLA
Method in brief: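 Multiplexed TRANS reporter assay in HepG2; 24 h dosing; reporter mRNA by RT-PCR/CE fluorescence; gain-of-signal relative to DMSO.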

Chain of E-selectin (Homo sapiens) (P16581 whole entry, looked up): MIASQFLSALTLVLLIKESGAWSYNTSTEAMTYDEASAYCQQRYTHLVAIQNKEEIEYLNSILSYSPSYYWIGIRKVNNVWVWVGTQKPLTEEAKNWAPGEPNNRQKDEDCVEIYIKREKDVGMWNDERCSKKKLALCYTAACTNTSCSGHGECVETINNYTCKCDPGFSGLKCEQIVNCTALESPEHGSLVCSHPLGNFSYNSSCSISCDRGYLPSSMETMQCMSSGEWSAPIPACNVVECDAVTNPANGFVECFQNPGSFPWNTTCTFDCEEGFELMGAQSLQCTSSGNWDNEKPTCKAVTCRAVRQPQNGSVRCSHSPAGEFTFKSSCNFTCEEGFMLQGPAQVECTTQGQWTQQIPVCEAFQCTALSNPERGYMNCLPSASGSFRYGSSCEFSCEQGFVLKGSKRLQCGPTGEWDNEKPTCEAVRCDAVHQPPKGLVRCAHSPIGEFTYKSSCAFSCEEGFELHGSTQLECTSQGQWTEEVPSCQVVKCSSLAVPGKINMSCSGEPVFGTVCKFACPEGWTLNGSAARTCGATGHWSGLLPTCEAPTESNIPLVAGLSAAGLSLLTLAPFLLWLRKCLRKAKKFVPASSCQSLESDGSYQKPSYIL

outcome, inactive:
C[N+](C)(C)CCCCCC[N+](C)(C)C
CCCCCCCC(=O)OCCCCCC
C=CC(C)C#N (centres undefined)
CCOC(=O)CN
O=C1OC[C@H](Cc2cccc(O)c2)[C@H]1Cc1cccc(O)c1
CCCCC1CCC(O)CC1 (centres undefined)
CC1(C)C2=CCCC(C)(C)[C@]23CC[C@H]1C3
CS(=O)(=O)OCCCCOS(C)(=O)=O
COS(=O)(=O)O
CC=Cc1ccc(OC)c(OC)c1
O=C(CS)OCCOC(=O)CS
CC1(C)CCC[C@]2(C)[C@H]3CCO[C@]3(C)CC[C@@H]12
Clc1cc(Cl)c(-c2c(Cl)c(Cl)cc(Cl)c2Cl)cc1Cl

AC50, active:
BrCc1cccc(Oc2ccccc2)c1 66.9 µM
CCCCCCCCCC(=O)OC 47 µM
OCc1cccc(Oc2ccccc2)c1 100 µM
CCOC(=O)C(C#N)=C(c1ccccc1)c1ccccc1 26.6 µM
CC(=O)c1c(C)c([N+](=O)[O-])c(C(C)(C)C)c([N+](=O)[O-])c1C 1 µM

target: human Thyroid Receptor alpha (THRa1), THRA (gene 7067) (UniProt P10827); assay: ATG_THRa1_TRANS: Attagene TRANS-FACTORIAL HepG2 Assay for human Thyroid Receptor alpha (THRa1) (AID 2283014); conditions: not given
Sequence (P10827 whole entry, looked up, the tested form may be a part): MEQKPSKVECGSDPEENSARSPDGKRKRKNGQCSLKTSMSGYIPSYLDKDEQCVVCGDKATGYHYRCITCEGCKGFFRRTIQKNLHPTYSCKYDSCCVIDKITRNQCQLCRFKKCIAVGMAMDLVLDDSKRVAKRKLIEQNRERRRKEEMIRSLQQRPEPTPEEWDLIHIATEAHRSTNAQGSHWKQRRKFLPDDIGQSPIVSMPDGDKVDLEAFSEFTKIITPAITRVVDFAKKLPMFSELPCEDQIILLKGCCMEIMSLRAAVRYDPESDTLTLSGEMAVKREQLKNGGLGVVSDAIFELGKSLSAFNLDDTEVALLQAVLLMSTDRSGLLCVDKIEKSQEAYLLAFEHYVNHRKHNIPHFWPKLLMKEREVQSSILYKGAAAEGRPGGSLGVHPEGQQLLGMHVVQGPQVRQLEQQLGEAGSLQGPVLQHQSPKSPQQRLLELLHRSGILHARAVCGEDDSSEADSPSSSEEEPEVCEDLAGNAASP
Method in brief: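 HepG2 cells transiently transfected with chimeric NR-Gal4 and GAL4-UAS reporter units, dosed 24 h. Reporter mRNA quantified by RT-PCR, fluorescent labeling, HpaI digestion and capillary electrophoresis; gain-of-signal fit versus DMSO.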

outcome, inactive:
C[N+](C)(C)CCCCCC[N+](C)(C)C
C#CC(C)(O)CC(C)C (centres undefined)
BrCc1cccc(Oc2ccccc2)c1
C=CC(C)C#N (centres undefined)
CCN(CC)C(=O)N(CC)CC
Nc1c(S(=O)(=O)O)cc(Br)c2c1C(=O)c1ccccc1C2=O
O=C1OC[C@H](Cc2cccc(O)c2)[C@H]1Cc1cccc(O)c1
CC/C=C\CCOC(=O)CC
CCCCC1CCC(O)CC1 (centres undefined)
OCc1cccc(Oc2ccccc2)c1
CC=CC=CCOC(=O)C(C)C
CCC(C)=O
CCOc1ccc(N=Nc2ccc(C=Cc3ccc(N=Nc4ccc(OCC)cc4)cc3S(=O)(=O)O)c(S(=O)(=O)O)c2)cc1
CCOC(=O)C(C#N)=C(c1ccccc1)c1ccccc1
COS(=O)(=O)O
CC=Cc1ccc(OC)c(OC)c1
Clc1cc(Cl)c(-c2c(Cl)c(Cl)cc(Cl)c2Cl)cc1Cl

read-out: E-selectin (Homo sapiens) (UniProt P16581); assay: BSK_3C_Eselectin: BioMAP Diversity Plus: 3C Assay for Eselectin Biomarker Activity (AID 2283015; active means hit-call score of the fitted dose curve at least 0.9, where 1 is the maximum; inactive means score below 0.9;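 on outcome: cell surface E-selectin protein quantified by ELISA 24 h after dosing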); conditions: primary human endothelial cells (HUVEC); actives raise or lower the signal
Method in brief: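 Primary human umbilical vein endothelial cells (3C system), read 24 h after compound addition; E-selectin measured by ELISA. Bidirectional curve fitting against DMSO baseline; cytotoxicity by parallel SRB total-protein staining.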

outcome, inactive:
CCN(CC)C(=O)N(CC)CC
O=C1OC[C@H](Cc2cccc(O)c2)[C@H]1Cc1cccc(O)c1
CS(=O)(=O)OCCCCOS(C)(=O)=O
CC(C)(N=C=O)c1cccc(C(C)(C)N=C=O)c1
CCOC(=O)C(C#N)=C(c1ccccc1)c1ccccc1
CC(=O)c1c(C)c([N+](=O)[O-])c(C(C)(C)C)c([N+](=O)[O-])c1C

AC50, active:
CC1(C)C2=CCCC(C)(C)[C@]23CC[C@H]1C3 32.8 µM
CC1(C)CCC[C@]2(C)[C@H]3CCO[C@]3(C)CC[C@@H]12 36.9 µM and 34.3 µM
Clc1cc(Cl)c(-c2c(Cl)c(Cl)cc(Cl)c2Cl)cc1Cl 13.8 µM
